This is a sample that favours compounds with a hit; in the whole collection about 12% have one here.
Sfp inh: qHTS Assay for Inhibitors of Bacillus subtilis Sfp phosphopantetheinyl transferase (PPTase); AID 1490, 2009; 310,000 compounds, 3.5% hits; Biochemical Sfp PPTase activity, qHTS; Potency, µM, usual class: inhibitors;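 further: the enzyme is Sfp with the accession as filed and its product quenches rhodamine fluorescence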
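After 15 min at room temperature with compound, 15 nM Sfp received 5 uM rhodamine-CoA plus 12.5 uM BHQ-2-ybbR (50 mM Hepes pH 7.6, 10 mM MgCl2). Rate came from the fluorescence difference over 30 min, ex 525/em 598 nm.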
L3MBTL1 inh: qHTS Assay for the Inhibitors of L3MBTL1. 230,000 compounds, 0.66% hits. Lethal(3)malignant brain tumor-like protein 1 (Homo sapiens), Q9Y468. Potency, µM (top dose mostly 57.1 µM), actives largely listed as inhibitors. AlphaScreen L3MBTL1–H3K9me1 peptide binding; further: nearly all actives have a fitted effect of over 60% in size
Target sequence (Q9Y468 whole entry, looked up): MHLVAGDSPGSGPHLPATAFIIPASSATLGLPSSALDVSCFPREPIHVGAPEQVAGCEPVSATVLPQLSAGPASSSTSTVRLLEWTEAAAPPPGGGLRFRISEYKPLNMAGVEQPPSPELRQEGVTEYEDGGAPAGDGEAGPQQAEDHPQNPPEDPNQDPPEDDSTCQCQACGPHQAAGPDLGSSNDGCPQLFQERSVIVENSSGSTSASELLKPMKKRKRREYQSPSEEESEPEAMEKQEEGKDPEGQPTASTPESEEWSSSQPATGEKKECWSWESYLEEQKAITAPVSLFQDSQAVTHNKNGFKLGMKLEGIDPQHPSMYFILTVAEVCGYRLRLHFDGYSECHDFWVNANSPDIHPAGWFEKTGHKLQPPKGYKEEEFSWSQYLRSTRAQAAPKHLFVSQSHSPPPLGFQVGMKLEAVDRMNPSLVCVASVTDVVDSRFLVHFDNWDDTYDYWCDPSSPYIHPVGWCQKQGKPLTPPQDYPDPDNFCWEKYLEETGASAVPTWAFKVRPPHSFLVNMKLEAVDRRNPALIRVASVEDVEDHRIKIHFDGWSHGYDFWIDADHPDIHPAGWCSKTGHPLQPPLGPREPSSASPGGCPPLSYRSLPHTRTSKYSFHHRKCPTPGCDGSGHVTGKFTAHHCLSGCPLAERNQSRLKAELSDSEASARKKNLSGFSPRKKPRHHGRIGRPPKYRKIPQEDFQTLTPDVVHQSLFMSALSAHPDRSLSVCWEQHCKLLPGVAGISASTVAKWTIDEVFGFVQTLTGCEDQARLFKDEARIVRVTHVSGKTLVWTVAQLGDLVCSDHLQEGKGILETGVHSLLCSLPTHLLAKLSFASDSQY
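L3MBTL1 (50 nM) pre-complexed 30 min with biotinylated H3(1-15)K9me1 peptide (75 nM), then compounds added for 30 min at room temperature; AlphaScreen streptavidin donor/nickel chelate acceptor beads (10 ug/mL final) read after 30 min dark incubation.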
BAZ2B block: qHTS Assay for Inhibitors of BAZ2B | Bromodomain adjacent to zinc finger domain protein 2B (Homo sapiens), Q9UIF8 | AlphaScreen BAZ2B-H3K14Ac peptide displacement | Potency, µM (doses to about 114 µM), hits mostly inhibitors | 360,000 compounds, 4.4% hits | AID 504333, 2011; further: nearly all actives have a fitted effect of over 60% in size
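Protein-peptide AlphaScreen: BAZ2B 50 nM, b-H3K14Ac 50 nM, 1x PBS pH 7.4 + 0.01% Tween-20. Preincubation 30 min RT; cpd 30 min RT (top 110 uM); beads 20 min RT, light-protected.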
JMJD2A Tudor: qHTS Assay for Inhibitors of JMJD2A-Tudor Domain; Lysine-specific demethylase 4A (Homo sapiens), O75164; AlphaScreen JMJD2A-Tudor / H3K4me3 peptide binding; Potency, µM (titrated, usually from 114 µM), most hits filed as inhibitors; 390,000 compounds, 4.4% hits; further: nearly all actives have a fitted effect of over 50% in size
HP1b binding inh: HTS for Inhibitors of HP1-beta Chromodomain Interactions with Methylated Histone Tails. Chromobox protein homolog 1 (Homo sapiens), P83916. AlphaScreen HP1-beta / biotin-H3K9me3 peptide binding. Potency, µM (top dose mostly 114 µM), most hits filed as inhibitors. 390,000 compounds, 0.56% hits; further: nearly all actives have a fitted effect of over 70% in size
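AlphaScreen: HP1-beta (50 nM) preformed 30 min with biotin-H3(1-18)K9me3 peptide (50 nM) in PBS pH 7.4, 0.01% Tween-20. Compound added for 30 min at RT, then streptavidin donor/nickel chelate acceptor beads (10 ug/mL) for 30 min.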
G9a inh: qHTS Assay for Inhibitors of Histone Lysine Methyltransferase G9a; Histone-lysine N-methyltransferase EHMT2 (Homo sapiens), Q96KQ7; G9a H3K9 monomethylation, AlphaScreen, 2 h; Potency, µM (doses to about 102 µM), usual class: inhibitors; 350,000 compounds, 8.8% hits; AID 504332, 2011; further: nearly all actives have a fitted effect of over 75% in size
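Compounds were preincubated with 20 nM G9a for 15 min, after which biotinylated H3K9 peptide (500 nM) and SAM (20 uM) started a 2 h room-temperature reaction. Monomethylated product was quantified by antibody-based AlphaScreen chemiluminescence.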
Of the large screens only hits and unclear results are named; the others gave an inactive call. The call rests on the fitted dose curve; in most records, active means well fitted curve in the direction sought with a large enough effect; inconclusive means small, poorly fitted or top-dose-only effect, or another doubt; inactive means no such curve, though single readings can be large; an effect the other way counts as inactive or inconclusive.

Cn1c(C(=O)NCCN2CCc3ccccc3C2)cc2c(=O)n(C)c3ccccc3c21	G9a inh 45µM
COc1cc(C)c(NC(c2ccccc2)c2ccccc2)cc1OC	BAZ2B block 40µM, JMJD2A Tudor 45µM, HP1b binding inh inconclusive, G9a inh 28µM
O=C(COc1ccccc1)NNC(=O)COc1ccc([N+](=O)[O-])cc1	G9a inh inconclusive (no result: L3MBTL1 inh)
Cc1ccc(Cn2c(CCC(=O)O)nc3ncccc3c2=O)cc1	none (no result: L3MBTL1 inh)
COC(=O)CCCCC1SCC2NC(=O)NC21O (stereo unspecified)	BAZ2B block 2.2µM, JMJD2A Tudor 0.89µM, G9a inh 8.9µM (no result: L3MBTL1 inh)
COc1ccc2c(C)c(CCC(=O)NCc3ccccc3OC)c(=O)oc2c1	none (no result: Sfp inh, L3MBTL1 inh)
C=CCOC(=O)N[C@@H](c1cccs1)C(C(C)=O)C(C)=O	none (no result: L3MBTL1 inh, BAZ2B block, JMJD2A Tudor, HP1b binding inh, G9a inh)
CN(C)C1CCc2[nH]c3ccc(NC(=O)c4ccc(F)cc4)cc3c2C1 (stereo unspecified)	none (no result: L3MBTL1 inh, BAZ2B block, JMJD2A Tudor, HP1b binding inh, G9a inh)
COc1cc(C2CC(=O)c3c(ccc4ccccc34)N2)ccc1O (stereo unspecified)	G9a inh 11µM
O=C(NCCc1ccc(O)cc1)c1ccc(Cl)cc1	none
CC1(C#CC[N+]2(C)CCCCC2)CCC2C(O1)c1ccccc1OC2(C)C (stereo unspecified)	Sfp inh 56µM, BAZ2B block 56µM, HP1b binding inh inconclusive, G9a inh 3.2µM (no result: L3MBTL1 inh)
COc1ccc(CCNC(=O)C2CC2)cc1OC	G9a inh inconclusive (no result: BAZ2B block)
COC(=O)C1=C(C)N(Cc2ccccc2)C(=NCc2cccc(C(F)(F)F)c2)N[C@H]1c1cccc(C(F)(F)F)c1	Sfp inh inconclusive (no result: G9a inh)
COc1ccc(CNC(=O)CN(C(=O)c2ccc(CN3CCOCC3)o2)C2CCCC2)cc1	G9a inh 3.5µM
N/C(=N\O)c1ccc([N+](=O)[O-])s1	G9a inh inconclusive
O=CNC1CCCc2c1[nH]c1ccc(Cl)cc21 (stereo unspecified)	BAZ2B block inconclusive, JMJD2A Tudor 56µM, G9a inh 7.9µM
CC(=O)Nc1ncc([N+](=O)[O-])s1	none (no result: L3MBTL1 inh, BAZ2B block, JMJD2A Tudor, HP1b binding inh)
Cc1occc1C(=O)NCCCCc1ccccc1	Sfp inh 18µM (no result: L3MBTL1 inh)
CCOc1ccc(NCC(=O)N/N=C/C=C/c2ccccc2)cc1	BAZ2B block inconclusive, JMJD2A Tudor inconclusive, G9a inh 11µM
O=C(NCc1cccc(Cl)c1)c1ccc2c(Cl)c3c(nc2c1)CCCC3	none (no result: Sfp inh, L3MBTL1 inh)
O=C(COC(=O)c1cncc(Br)c1)NCCC1=CCCCC1	G9a inh 50µM
CCN(CC)CCN1C(=O)C(=O)/C(=C(/O)c2cccc(OC)c2)C1c1ccccn1 (stereo unspecified)	Sfp inh inconclusive, BAZ2B block inconclusive, JMJD2A Tudor inconclusive, G9a inh inconclusive
COC(=O)c1c(C)oc2ccc(N(C(=O)Oc3ccccc3)S(=O)(=O)c3ccc(C(C)(C)C)cc3)cc12	none (no result: Sfp inh, L3MBTL1 inh)
Brc1ccc2c(c1)C(c1cccs1)=NNC(c1cccnc1)=N2	none
O=C(c1ccc2c(c1)OCO2)N1CCN(c2ccccc2)CC1	none
COc1ccc(/C=C2\SC(=S)N(CCC(=O)Nc3cccc(O)c3)C2=O)cc1	none (no result: G9a inh)
COc1ccc(C(=O)/C=C/NCc2ccc(F)cc2)cc1OC	G9a inh 50µM
Cc1nn(C)c(C)c1NC(=O)CCl	BAZ2B block 35µM, G9a inh 45µM

Assay outcomes as filed in PubChem BioAssay.
